Inconclusive results are not listed. Calls of active or inactive are those of the source. Unless noted, calls come from the whole dose curve.
Key:
[1] = molecular target: Estrogen receptor (Homo sapiens) (UniProt P03372); experiment: qHTS assay for small molecule agonists of estrogen receptor alpha signaling (AID 588514); conditions: ER-alpha-UAS-bla HEK293, beta-lactamase ratio, 18 h; series mostly up to 76.8 µM;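 note: 0% = vehicle only and 100% = reference agonist; nearly all actives have a fitted effect of over 70% in size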
Method in brief: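 Efficacy is expressed against 20 nM 17-beta-estradiol (100%) and DMSO basal (0%); EC50 from Hill equation. Assay: beta-lactamase reporter in ER-alpha-UAS-bla HEK 293 cells, 18 h compound incubation, CCF4 detection.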

[2] = molecular target: Glucocorticoid receptor (Homo sapiens) (UniProt P04150); experiment: qHTS assay for small molecule agonists of glucocorticoid receptor signaling (AID 588532; active = well fitted curve in the direction sought with a large enough effect in the signal ratio, with a control signal flat; the % refers to the signal ratio;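 note: 100% = dexamethasone at 0.1 µM and 0% = DMSO only wells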); conditions: HeLa MMTV-bla, beta-lactamase ratio, agonist, 18 h; stronger effect = higher value; percent of dexamethasone control, DMSO zero
Method in brief: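 Titration series, up to 92 uM, applied to GRE-bla HeLa cells for 18 h at 37 C. Detection by CCF4 FRET substrate after 2 h at RT.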

[3] = molecular target: Peroxisome proliferator-activated receptor gamma (Homo sapiens) (UniProt P37231); experiment: qHTS assay for small molecule agonists of peroxisome proliferator-activated receptor gamma signaling (AID 588536; active = well fitted curve in the direction sought with a large enough effect in the signal ratio, with a control signal flat, not every such curve was filed as active; the % refers to the signal ratio;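 note: 0% = DMSO basal wells and 100% = rosiglitazone at 2 µM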); conditions: HEK293 PPARg-UAS-bla, beta-lactamase ratio, 16 h, percent of rosiglitazone response, DMSO as zero; series mostly up to 76.7 µM
Method in brief: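 Using GeneBLAzer HEK293 cells, response was quantified by CCF4 fluorescence and normalized between basal DMSO (0%) and rosiglitazone 2 uM (100%); curves yielded half-maximal stimulation concentration and efficacy.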

[4] = molecular target: Vitamin D3 receptor (Homo sapiens) (UniProt P11473); experiment: qHTS assay for small molecule antagonists of vitamin D receptor signaling (AID 588541); conditions: HEK293T VDR-UAS-bla, beta-lactamase ratio, antagonist mode; series mostly up to 76.7 µM;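 note: receptor activated by calcitriol during compound treatment; % is set by controls: 0 for no effect and ±100 for the full control effect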
Method in brief: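 VDR-UAS-bla HEK293T cells (2000/well, 2% charcoal-stripped FBS) were treated with titrated compounds plus 1-alpha,25-dihydroxyvitamin D3 (50 nM or 3 nM final) for 16 h at 37 C. CCF4 beta-lactamase fluorescence was read; Hill fits gave IC50.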

[5] = molecular target: Vitamin D3 receptor (Homo sapiens) (UniProt P11473); experiment: qHTS assay for small molecule agonists of vitamin D receptor signaling (AID 588543); conditions: HEK293T VDR-UAS-bla, beta-lactamase ratio, 16 h; series mostly up to 76.8 µM;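 note: 0% = DMSO basal and 100% = reference agonist control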
Method in brief: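 VDR-UAS-bla HEK293T cells, 2000/well, 2% charcoal-stripped FBS; compound titration 16 h at 37 C; CCF4 beta-lactamase ratio read. Normalized to 50 nM 1-alpha,25-dihydroxyvitamin D3 (100%) and DMSO; Hill fit gives EC50, efficacy.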

[6] = qHTS assay for small molecule agonists of retinoid X receptor alpha signaling (AID 588544); conditions: HEK293T RXRa-UAS-bla, beta-lactamase reporter, 18 h; 530 nm emission;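 for activation: 0% = DMSO basal wells and 100% = reference agonist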
[7] = molecular target: Retinoic acid receptor RXR-alpha (Homo sapiens) (UniProt P19793); experiment: as above; conditions: HEK293T RXRa-UAS-bla, beta-lactamase reporter, 18 h; series mostly up to 76.7 µM
[8] = molecular target: Thyroid hormone receptor beta (Homo sapiens) (UniProt P10828); experiment: qHTS assay for small molecule agonists of thyroid hormone receptor beta signaling (AID 588545); conditions: TR-UAS-bla GripTite HEK 293, beta-lactamase ratio, agonist mode, 18 h; series mostly up to 76.7 µM;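 note: 0% = DMSO only and 100% = 10 nM T3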
Method in brief: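 Stimulation of a TR-driven beta-lactamase reporter was quantified in GripTite HEK 293 cells. Compound series ran for 18 hrs; curves were normalized to T3 and DMSO controls and fitted to yield EC50.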

[9] = qHTS assay for small molecule antagonists of retinoid X receptor alpha signaling (AID 588546; active = well fitted inhibition curve with a large enough effect in the signal ratio, with a control signal flat, not every such curve was filed as active; the % refers to the signal ratio;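 note: cells stimulated with 9-cis-retinoic acid as agonist; % is set by controls: 0 for no effect and ±100 for the full control effect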); conditions: HEK293T RXRa-UAS-bla, beta-lactamase ratio, antagonist mode; measured here: W530 green channel, cytotoxicity proxy
Method in brief: (§1)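 Beta-lactamase reporter inhibition, read as CCF4 fluorescence ratio (ex 405, em 460/530 nm) after 2 h at RT. HEK293T UAS-bla cells, 2500/well, were stimulated with 9-cis-RA at 500 or 100 nM final alongside test compound for 18 h at 37 C.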

[10] = molecular target: Retinoic acid receptor RXR-alpha (Homo sapiens) (UniProt P19793); experiment: as above; conditions: HEK293T RXRa-UAS-bla, beta-lactamase ratio, antagonist mode
Method in brief: as §1

[11] = qHTS assay for small molecule activators of the nuclear factor-kappa B (NF-kB) signaling pathway (AID 651749; active = well fitted activation curve with a large enough effect in the signal ratio; the % refers to the signal ratio; note: % of control where 0% means no effect); conditions: NF-kB-bla ME-180 cells, beta-lactamase FRET ratio, 16 h; activation: stronger effect = higher value
Method in brief: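 Human ME-180 cervical cells with an NF-kB-bla construct; compounds added via 23 nL pin transfer, DMSO as vehicle; incubation 16 hr. Reporter activity measured by FRET disruption.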

[12] = qHTS assay for environmental chemicals that activate the Aryl hydrocarbon Receptor (AhR) signaling pathway (AID 651777; active = well fitted curve in the direction sought with a large enough effect; an effect the other way counts as inactive or inconclusive; note: % of control where 0% means no effect; nearly all actives have a fitted effect of over 15% in size); conditions: 1A2-DRE human hepatoma cells, luciferase, 24 h; activation: stronger effect = higher value
Method in brief: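 AhR activation is scored as a rise in luciferase from a stable DRE–CYP1A2 promoter construct in human hepatoma cells. Treatment lasts 24 hr at 37 C; detection uses One-Glo after 30 min at room temperature.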

[13] = molecular target: Peroxisome proliferator-activated receptor alpha (Homo sapiens) (UniProt Q07869); experiment: qHTS assay for small molecule agonists of the peroxisome proliferator-activated receptor alpha (PPARalpha) signaling pathway (AID 651778; active = well fitted curve in the direction sought with a large enough effect; an effect the other way counts as inactive or inconclusive; note: % of control where 0% means no effect); conditions: PathHunter PPARalpha complementation, chemiluminescence, 6 h; max response: stronger effect = higher value
Method in brief: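 Cells plated at 2,000/well and held overnight at 37 C, 5% CO2, then compound added by pin tool for 6 hr; after PathHunter detection reagent and 60 min at room temperature, chemiluminescence from enzyme complementation was read.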

[14] = qHTS assay for small molecule agonists of the antioxidant response element (ARE) signaling pathway measured by Nrf2-dependant transcriptional activity (AID 720636; active = well fitted curve in the direction sought with a large enough effect in the repeat runs; an effect the other way counts as inactive or inconclusive;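 note: HepG2 cells with an ARE-driven luciferase reporter; % of control where 0% means no effect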); conditions: ARE-luc HepG2, Nrf2 luciferase reporter, 16 h; series mostly up to 92.4 µM
Method in brief: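 First, ARE-luc HepG2 cells attached for 6 hr at 37 C in 1% dialyzed FBS medium. Next, compound or DMSO was added and incubated 16 hr. Finally, ONE-Glo reagent was added and luminescence measured after 30 min.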

[15] = qHTS assay for cell viability of HEK293 cells (AID 743288; active = well fitted curve in the direction sought with a large enough effect; an effect the other way counts as inactive or inconclusive; note: nearly all actives have a fitted effect of over 50% in size; note: potency is the fitted concentration of half-maximal effect); conditions: ATP luminescence (CellTiter-Glo), 18 h; max response: stronger effect = lower value
Method in brief: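 Steps: plate 2,000 parental HEK293 cells per well; incubate ≥5 h, 37 C; add compounds in DMSO; incubate 18 h, 37 C; add CellTiter-Glo; wait 30 min at room temperature; read luminescence.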

[16] = qHTS assay for cell viability of the p53RE-bla HCT-116 cell line (AID 743292; active = well fitted curve in the direction sought with a large enough effect; an effect the other way counts as inactive or inconclusive; note: % is set by controls: 0 for no effect and ±100 for the full control effect; nearly all actives have a fitted effect of over 55% in size); conditions: p53RE-bla HCT-116 viability, ATP luminescence, 16 h; series mostly up to 95 µM
Method in brief: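 Quantitative high-throughput format: compounds in DMSO were pinned onto p53RE-bla HCT-116 cells (4,000/well) and incubated 16 h at 37 C. Total intracellular ATP, read by CellTiter-Glo luminescence, reflects viable cell number.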

[17] = molecular target: Nuclear receptor subfamily 1 group I member 2 (Rattus norvegicus) (UniProt Q9R1A7); experiment: qHTS assay for small molecule activators of the rat pregnane X receptor (rPXR) signaling pathway (AID 651751; call rule not given here; note: 0% is about no effect); conditions: rPXR reporter cells, luciferase (One-Glo), 24 h
[18] = qHTS assay for small molecule activators of the human pregnane X receptor (PXR) signaling pathway (AID 720659; call rule not given here; note: 0% is about no effect); conditions: DPX-2 HepG2 CYP3A4-luciferase, 24 h; series mostly up to 92.3 µM
[19] = molecular target: Glucocorticoid receptor (Homo sapiens) (UniProt P04150); experiment: qHTS assay for small molecule antagonists of glucocorticoid receptor signaling (AID 588533; active = well fitted inhibition curve with a large enough effect in the signal ratio, with a control signal flat, not every such curve was filed as active; the % refers to the signal ratio;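 note: cells stimulated with 2 nM dexamethasone as agonist; % is set by controls: 0 for no effect and ±100 for the full control effect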); conditions: HeLa MMTV-bla, GRE beta-lactamase ratio, antagonist mode, 18 h; series mostly up to 76.8 µM
Method in brief: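 Antagonist-mode qHTS: compound titrations added to GRE-bla HeLa cells, then dexamethasone 2 nM final; 18 h, 37 C. CCF4 FRET fluorescence normalized to dexamethasone and DMSO; IC50 from Hill fit.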

[20] = qHTS assay for small molecule agonists of the antioxidant response element (ARE) signaling pathway measured by Nrf2-dependant transcriptional activity - cell viability counter screen (AID 720653; active = well fitted curve in the direction sought with a large enough effect in the repeat runs; an effect the other way counts as inactive or inconclusive; note: % is set by controls: 0 for no effect and ±100 for the full control effect); conditions: ARE-bla HepG2 viability, CellTiter-Glo ATP luminescence, 16 h; max response: stronger effect = lower value
Method in brief: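 ARE-bla HepG2 cells (2,000/well) rested 5 hrs at 37C/5% CO2, then exposed to compounds in DMSO for 16 hrs. Viability was read in the same wells as intracellular ATP by luminescence, 30 min at room temperature after reagent addition.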

Sequence of Peroxisome proliferator-activated receptor alpha (Homo sapiens) (Q07869 whole entry, looked up): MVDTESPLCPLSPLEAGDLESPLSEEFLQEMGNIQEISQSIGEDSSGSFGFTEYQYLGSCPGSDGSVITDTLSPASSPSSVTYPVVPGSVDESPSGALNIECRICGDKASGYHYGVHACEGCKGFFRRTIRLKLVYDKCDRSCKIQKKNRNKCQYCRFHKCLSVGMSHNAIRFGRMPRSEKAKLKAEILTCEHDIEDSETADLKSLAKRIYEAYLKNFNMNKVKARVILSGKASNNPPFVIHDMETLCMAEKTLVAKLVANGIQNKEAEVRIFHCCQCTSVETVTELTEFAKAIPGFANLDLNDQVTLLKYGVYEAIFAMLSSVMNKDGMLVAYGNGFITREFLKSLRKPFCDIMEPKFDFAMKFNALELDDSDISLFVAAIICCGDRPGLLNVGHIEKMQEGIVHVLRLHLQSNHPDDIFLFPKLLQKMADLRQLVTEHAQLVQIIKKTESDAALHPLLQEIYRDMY
Sequence of Retinoic acid receptor RXR-alpha (Homo sapiens) (P19793 whole entry, looked up): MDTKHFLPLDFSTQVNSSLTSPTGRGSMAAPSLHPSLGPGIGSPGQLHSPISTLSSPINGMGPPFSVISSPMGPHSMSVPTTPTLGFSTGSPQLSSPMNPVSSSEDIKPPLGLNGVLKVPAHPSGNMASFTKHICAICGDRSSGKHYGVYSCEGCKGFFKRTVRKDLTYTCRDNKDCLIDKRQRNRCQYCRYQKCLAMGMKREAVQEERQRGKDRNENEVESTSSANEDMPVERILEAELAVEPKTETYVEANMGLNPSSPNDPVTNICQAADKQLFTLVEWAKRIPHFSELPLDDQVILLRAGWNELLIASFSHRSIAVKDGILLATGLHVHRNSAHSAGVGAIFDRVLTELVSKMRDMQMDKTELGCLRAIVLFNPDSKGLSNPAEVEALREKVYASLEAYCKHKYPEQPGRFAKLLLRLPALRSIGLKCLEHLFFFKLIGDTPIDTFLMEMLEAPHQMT
Sequence of Glucocorticoid receptor (Homo sapiens) (P04150 whole entry, looked up): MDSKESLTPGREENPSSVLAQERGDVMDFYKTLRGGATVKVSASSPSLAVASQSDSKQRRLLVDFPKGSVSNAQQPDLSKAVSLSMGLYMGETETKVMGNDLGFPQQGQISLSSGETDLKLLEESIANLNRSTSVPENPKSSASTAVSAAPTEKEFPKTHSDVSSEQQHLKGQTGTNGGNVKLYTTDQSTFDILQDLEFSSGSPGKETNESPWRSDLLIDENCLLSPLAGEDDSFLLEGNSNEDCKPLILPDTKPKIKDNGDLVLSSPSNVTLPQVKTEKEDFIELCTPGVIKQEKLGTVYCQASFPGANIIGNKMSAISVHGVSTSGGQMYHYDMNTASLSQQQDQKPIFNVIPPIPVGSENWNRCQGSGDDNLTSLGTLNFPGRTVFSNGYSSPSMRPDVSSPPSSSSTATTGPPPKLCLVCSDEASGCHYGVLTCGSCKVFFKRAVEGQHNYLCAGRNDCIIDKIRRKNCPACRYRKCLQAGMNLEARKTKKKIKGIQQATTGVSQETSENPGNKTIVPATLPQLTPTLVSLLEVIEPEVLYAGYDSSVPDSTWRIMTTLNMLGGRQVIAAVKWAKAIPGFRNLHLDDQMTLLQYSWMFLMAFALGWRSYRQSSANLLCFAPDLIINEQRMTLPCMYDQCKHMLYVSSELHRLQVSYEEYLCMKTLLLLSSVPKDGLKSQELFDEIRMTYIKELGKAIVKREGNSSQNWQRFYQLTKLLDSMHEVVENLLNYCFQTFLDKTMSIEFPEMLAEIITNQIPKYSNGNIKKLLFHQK
Sequence of Nuclear receptor subfamily 1 group I member 2 (Rattus norvegicus) (Q9R1A7 whole entry, looked up): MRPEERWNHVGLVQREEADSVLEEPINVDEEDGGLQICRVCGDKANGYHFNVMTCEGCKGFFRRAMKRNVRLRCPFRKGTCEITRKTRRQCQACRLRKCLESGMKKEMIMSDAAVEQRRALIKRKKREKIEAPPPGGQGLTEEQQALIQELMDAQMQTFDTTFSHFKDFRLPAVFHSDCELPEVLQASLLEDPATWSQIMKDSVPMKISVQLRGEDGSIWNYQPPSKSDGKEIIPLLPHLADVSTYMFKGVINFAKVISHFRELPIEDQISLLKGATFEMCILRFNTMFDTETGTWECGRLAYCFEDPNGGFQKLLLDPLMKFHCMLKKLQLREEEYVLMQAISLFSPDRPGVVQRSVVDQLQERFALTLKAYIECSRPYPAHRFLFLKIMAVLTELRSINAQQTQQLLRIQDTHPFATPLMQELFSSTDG
Sequence of Peroxisome proliferator-activated receptor gamma (Homo sapiens) (P37231 whole entry, looked up): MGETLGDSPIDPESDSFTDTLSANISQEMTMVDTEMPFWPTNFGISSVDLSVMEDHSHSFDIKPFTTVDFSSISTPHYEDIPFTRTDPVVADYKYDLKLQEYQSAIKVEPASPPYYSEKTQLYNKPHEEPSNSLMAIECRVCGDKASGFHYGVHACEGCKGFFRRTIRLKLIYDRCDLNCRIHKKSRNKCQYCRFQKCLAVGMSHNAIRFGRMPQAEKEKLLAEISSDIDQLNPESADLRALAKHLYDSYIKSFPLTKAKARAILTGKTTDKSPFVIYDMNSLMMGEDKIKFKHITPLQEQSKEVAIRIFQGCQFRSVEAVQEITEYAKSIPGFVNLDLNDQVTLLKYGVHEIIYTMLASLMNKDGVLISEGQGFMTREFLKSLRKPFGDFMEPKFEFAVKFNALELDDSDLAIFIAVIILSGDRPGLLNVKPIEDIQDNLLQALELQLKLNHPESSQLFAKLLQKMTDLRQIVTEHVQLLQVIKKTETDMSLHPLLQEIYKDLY
Sequence of Vitamin D3 receptor (Homo sapiens) (P11473 whole entry, looked up): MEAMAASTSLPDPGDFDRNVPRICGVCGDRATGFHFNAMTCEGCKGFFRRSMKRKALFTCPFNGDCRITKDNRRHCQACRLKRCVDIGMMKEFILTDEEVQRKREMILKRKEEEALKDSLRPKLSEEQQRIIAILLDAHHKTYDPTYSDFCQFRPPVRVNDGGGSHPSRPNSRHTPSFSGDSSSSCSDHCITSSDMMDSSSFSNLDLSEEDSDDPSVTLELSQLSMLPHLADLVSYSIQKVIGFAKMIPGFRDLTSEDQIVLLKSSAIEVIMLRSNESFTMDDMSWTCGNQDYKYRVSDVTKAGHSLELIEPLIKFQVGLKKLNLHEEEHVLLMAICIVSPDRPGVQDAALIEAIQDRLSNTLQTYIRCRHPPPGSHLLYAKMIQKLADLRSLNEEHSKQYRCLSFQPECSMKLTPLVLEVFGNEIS
Sequence of Estrogen receptor (Homo sapiens) (P03372 whole entry, looked up): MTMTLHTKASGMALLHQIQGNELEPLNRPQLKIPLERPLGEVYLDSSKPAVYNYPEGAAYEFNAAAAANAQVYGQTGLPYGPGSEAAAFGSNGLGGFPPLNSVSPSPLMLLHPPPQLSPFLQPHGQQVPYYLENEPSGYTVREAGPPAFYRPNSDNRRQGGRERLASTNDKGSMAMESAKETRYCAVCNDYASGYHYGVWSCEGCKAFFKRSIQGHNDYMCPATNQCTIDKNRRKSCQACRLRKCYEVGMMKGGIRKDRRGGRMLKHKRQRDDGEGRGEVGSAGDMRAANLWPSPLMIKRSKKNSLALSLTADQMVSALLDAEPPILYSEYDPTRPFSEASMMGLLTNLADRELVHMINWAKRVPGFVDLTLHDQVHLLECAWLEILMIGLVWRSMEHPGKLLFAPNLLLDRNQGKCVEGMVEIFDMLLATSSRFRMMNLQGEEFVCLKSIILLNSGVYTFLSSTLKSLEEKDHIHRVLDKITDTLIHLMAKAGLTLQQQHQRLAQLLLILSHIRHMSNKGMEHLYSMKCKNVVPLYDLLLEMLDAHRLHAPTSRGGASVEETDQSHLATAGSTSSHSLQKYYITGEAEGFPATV
Sequence of Thyroid hormone receptor beta (Homo sapiens) (P10828 whole entry, looked up): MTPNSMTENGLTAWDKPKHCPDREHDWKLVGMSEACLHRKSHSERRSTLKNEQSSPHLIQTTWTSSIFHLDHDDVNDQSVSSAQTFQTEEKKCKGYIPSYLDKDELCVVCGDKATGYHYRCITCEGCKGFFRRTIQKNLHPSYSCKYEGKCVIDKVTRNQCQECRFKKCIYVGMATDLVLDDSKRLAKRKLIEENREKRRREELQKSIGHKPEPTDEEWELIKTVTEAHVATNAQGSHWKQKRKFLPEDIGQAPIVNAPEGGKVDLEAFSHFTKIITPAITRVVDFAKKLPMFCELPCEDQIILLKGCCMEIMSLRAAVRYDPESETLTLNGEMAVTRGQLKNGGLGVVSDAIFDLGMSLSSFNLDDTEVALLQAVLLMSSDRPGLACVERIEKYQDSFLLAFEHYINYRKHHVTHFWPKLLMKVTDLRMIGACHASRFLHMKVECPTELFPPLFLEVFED

Cl[Si](Cl)(Cl)c1ccccc1
inactive: Potency [1] | activation [2] 5.43% | outcome [3] | Potency [4] | outcome [5] | Potency [7] | Potency [8] | max response [10] -5.52% | activation [11] -0.0547% | activation [12] -0.059% | max response [13] -2.31% | Potency [14] | max response [15] -13.3% | Potency [16] | max response [17] 1.77% | outcome [18]
-7.94%: max response [9]
-15.8%: max response [6]

Nc1ccc(N)c2c1C(=O)c1c(N)ccc(N)c1C2=O
inactive: Potency [1] | activation [2] 0.353% | Potency [19] | outcome [3] | Potency [4] | outcome [5] | Potency [7] | Potency [8] | activation [11] 7.06% | activation [12] 12.2% | max response [13] 7.09% | max response [20] -2.4% | max response [15] -28.2% | Potency [16] | max response [17] -7.59% | outcome [18]
-9.83%: max response [6]

CC1(C)[C@@H]([C@@H](Br)C(Br)(Br)Br)[C@H]1C(=O)O[C@H](C#N)c1cccc(Oc2ccccc2)c1
active: Potency [15] 50.1 µM
inactive: Potency [1] | activation [2] -6.04% | Potency [19] | outcome [5] | activation [12] 0.917% | max response [13] -5.06% | Potency [14] | max response [20] -14.5% | Potency [16]

O=C(Cl)c1ccc(C(=O)Cl)cc1
-3.06%: max response [6]
-14.3%: max response [9]
inactive: Potency [1] | Potency [19] | Potency [4] | outcome [5] | Potency [7] | max response [10] 2.6% | activation [12] -0.806% | max response [13] -0.543% | Potency [14] | max response [20] -8.12% | Potency [16] | max response [17] -1.54% | outcome [18]

CCCCCCCC(=O)Oc1c(Br)cc(C#N)cc1Br
inactive: Potency [1] | Potency [19] | outcome [3] | Potency [4] | outcome [5] | Potency [7] | Potency [8] | max response [10] -20.9% | activation [11] -2.23% | Potency [14] | max response [20] 0.905% | max response [15] -6.14% | Potency [16] | max response [17] -8.28% | outcome [18]
-5.85%: max response [9]
-14.9%: max response [6]
